Screens as filed in PubChem.
hcDAF12 agonist – H. contortus DAF-12 nuclear receptor activators, primary screen, cell-based, luminescence, HEK293, lit1-tk-luc reporter | HEK293 hcDAF-12 lit1-tk-luc reporter; 0% DMSO, 100% Δ7-dafachronic acid | 370,000 compounds, 1.4% hits | activation, % at 6.8 µM;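 active = activation above the mean of all tested compounds plus 3 SD, cut at about 5.5% in these data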;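 also: 100% = response to 3 µM Δ7-dafachronic acid high control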
ssDAF12 agonist – S. stercoralis DAF-12 nuclear receptor activators, primary screen, cell-based, luminescence, HEK293, GRIP1 co-expression, lit1-tk-luc; HEK293 ssDAF-12/GRIP1 lit1-tk-luc reporter; % of 3 µM dafachronic acid response; activation, % at 6.8 µM; 370,000 compounds, 1% hits;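 active = activation above the mean over all tested compounds plus 3 SD, cut at about 0.9% in these data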;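 also: 0% = DMSO-only wells and 100% = 3 µM delta7-dafachronic acid wells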
DAX1 inh-1 – DAX1 (NR0B1) inhibitors on StAR promoter, primary screen, cell-based, luminescence, SF-1 (NR5A1), full-length DAX-1. HEK293T StAR-luciferase reporter, SF-1/DAX-1 repression relief. inhibition, % at 6.8 µM. 370,000 compounds, 1.1% hits;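 active = inhibition above the mean over all tested compounds plus 3 SD, cut at about 3.6% in these data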;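 also: 0% = DAX-1 cells with DMSO and 100% = cells lacking DAX-1 with DMSO; higher inhibition means more luminescence from relief of DAX-1 repression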
hgDAF12 agonist – H. glycines DAF-12 receptor agonists, primary screen, cell-based, luminescence, HEK293, GAL4 fusion, UAS-luciferase | HEK293 GAL4-hgDAF12 UAS-luciferase reporter, agonist luminescence; normalized to butyrate control | 370,000 compounds, 1.8% hits | activation, % at 6.8 µM;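 active = activation above a cutoff set at the mean of all screened compounds plus 3 SD, cut at about 10% in these data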;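 also: 0% = DMSO wells and 100% = sodium butyrate wells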
Wee1 degr inh – Wee1 degradation inhibitors, primary screen, cell-based, HeLa, Wee1K328M-luciferase, luminescence | reporter increase, % at 5 µM | 220,000 compounds, 1.2% hits | Wee1-like protein kinase (Homo sapiens), P30291 | HeLa Luc-Wee1K328M stability; 100% = proteasome inhibitor MG132 effect;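 active = activation above the mean of all tested compounds plus 3 SD, set per screening run, cut at about 8.8% in these data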;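 also: cells exposed to compound for 20 h before luminescence read; 0% = DMSO alone and 100% = MG132 at 30 µM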
DAX1 inh-2 – DAX1 (NR0B1) inhibitors, primary screen, cell-based, HEK293, Gal4-DAX1, luciferase luminescence; 340,000 compounds, 0.99% hits; inhibition, % at 6.75 µM; HEK293 Gal4-DAX1 luciferase reporter; Nuclear receptor subfamily 0 group B member 1 (Homo sapiens), P51843;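 active = inhibition above the mean over all tested compounds plus 3 SD, cut at about 4.2% in these data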;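 also: 0% = DAX1-transfected cells with DMSO and 100% = empty-vector control cells with DMSO; inhibition shows as a rise in luminescence from relieved DAX1 repression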
Target sequence (P51843 207-470 limits assumed): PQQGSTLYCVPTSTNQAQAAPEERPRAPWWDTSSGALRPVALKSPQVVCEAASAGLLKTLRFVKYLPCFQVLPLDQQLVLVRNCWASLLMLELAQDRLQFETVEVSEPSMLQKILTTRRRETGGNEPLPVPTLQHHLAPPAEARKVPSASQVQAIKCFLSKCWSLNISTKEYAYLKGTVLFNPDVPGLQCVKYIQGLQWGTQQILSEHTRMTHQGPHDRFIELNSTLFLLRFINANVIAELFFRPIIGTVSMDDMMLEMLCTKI
DAX1 conf – DAX1 (NR0B1) inhibitors relieving SF-1 repression, confirmation, cell-based, luminescence, HEK293T, full-length DAX-1, SF-1 activated StAR promoter | shares compounds with DAX1 inh-1 | HEK293T StAR-promoter luciferase reporter, SF-1/DAX-1 repression | inhibition, % at 6.8 µM | 2,400 compounds, 87% hits;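 active = inhibition above the average of every tested compound plus 3 SD, cut at about 3.8% in these data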;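 also: 0% = DAX-1 cells with DMSO and 100% = no DAX-1 control cells with DMSO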
SF1 AF2mut Luc – StAR reporter signal changes without DAX1, counter-screen for DAX1 inhibitor project, cell-based, luminescence, AF-2 mutant SF-1, transactivation; shares compounds with DAX1 inh-1; HEK293 StAR-luciferase, SF-1 AF2 mutant; inhibition, % at 6.8 µM; 2,400 compounds, 78% hits;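 active = inhibition above the mean of all tested compounds plus 3 SD, cut at about 3% in these data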;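 also: 0% = DAX-1 transfected cells with DMSO and 100% = cells without DAX-1 with DMSO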
The depositor's hits bear a star; nt = no result given. Hits are enriched below; roughly 4.6% of the tested compounds scored in any of these assays.

SMILES	hcDAF12 agonist	ssDAF12 agonist	DAX1 inh-1	hgDAF12 agonist	Wee1 degr inh	DAX1 inh-2	DAX1 conf	SF1 AF2mut Luc
Cc1ccc(C(=O)Nc2cccc(-c3ccc(N4CCOCC4)nn3)c2)cc1C	1	0	2	6	nt	-2	nt	nt
CC1CCCCN1S(=O)(=O)c1coc(C(N)=O)c1 (configuration not stated)	-1	-1	0	0	3	2	nt	nt
COC(=O)[C@]12CCCCC=C1N(CCc1ccc(OC)c(OC)c1)C(=O)[C@H](CC(=O)NCc1cccc3ccccc13)C2	-1	-1	4.6*	0	nt	nt	3	6.3*
Cc1ccnc(N2C(=O)c3ccccc3C2Nc2cccc(C)c2C)c1 (configuration not stated)	4	0	2	4	2	1	nt	nt
CC1CCN(CCCNC(=O)CCc2nnc3n(CCc4ccccc4)c(=O)c4ccccc4n23)CC1	1	-1	5.7*	-3	nt	0	-1	0
CC(=O)NNc1nc(-c2ccccc2)cs1	4	-1	0	1	6	0	nt	nt
O=C(O)c1ccccc1Cc1ccc2c(c1)CCCC2	0	-1	-1	4	nt	-1	nt	nt
O=C(NCc1ccco1)c1ccc(Cl)c(S(=O)(=O)N2CCCC2)c1	-1	-1	0	0	nt	-1	nt	nt
CC(=O)c1cccc(OCc2cc(C(=O)N(C)CCc3cnn(C)c3)no2)c1	2	-1	2	1	nt	0	nt	nt
Cc1cc(C)n2nc(C(=O)Nc3cccc(S(=O)(=O)N4CCCC4)c3)nc2n1	-1	-2	1	-3	1	0	nt	nt
COc1ccc(/C(N)=N/OC(=O)c2cccs2)cc1OC	0	-1	8.3*	8	2	3	6.2*	6.1*
COc1ccccc1C(=O)N/N=C1/NC(=O)CC(C(=O)Nc2ccccc2)S1 (configuration not stated)	3	-1	0	0	-2	1	nt	nt
COc1ccc(N2C(=O)c3ccccc3NC23CCCCC3)cc1	3	0	4.5*	12*	-2	1	13*	6.5*
CCN(CC)CCNC(=O)c1nn(-c2ccc(Cl)cc2)c2c1CCc1cc(OC)ccc1-2	-3	-1	0	0	nt	1	nt	nt
COc1ccc(O)c(C(=O)CC(=O)c2ccncc2)c1	1	-1	4.7*	12*	nt	2	5.7*	3.6*
N#Cc1ccccc1OCC(=O)Nc1cc(S(=O)(=O)N2CCCCC2)ccc1N1CCOCC1	-2	-1	6.0*	-2	nt	-1	-1	-2
O=C(Nc1nccs1)c1ccc(N2CCOCC2)c([N+](=O)[O-])c1	3	0	7.0*	9	nt	3	8.4*	5.4*
O=C(C[C@H]1C[C@H](C(=O)N2CCOCC2)[C@@]2(CCC3CCCC3)c3[nH]c4cc(-c5ccco5)ccc4c3CCN2C1=O)NCCc1ccccn1	-2	-1	4.6*	-3	nt	-1	-1	-1
O=C(Nc1nccs1)c1ccc(-c2ccccc2[N+](=O)[O-])o1	3	0	5.2*	10	nt	1	7.2*	6.3*
c1ccc(-c2c[nH]c3ccc(OCCN4CCOCC4)c(-c4ccccc4)c23)cc1	-1	-2	0	-2	nt	nt	nt	nt
O=C(c1ccc(CS(=O)c2ccccc2Cl)o1)N1CCN(C2CCCCC2)CC1 (configuration not stated)	-1	0	6.9*	-1	nt	1	5.8*	-5
CC(C)N1CCCCC(NC(=O)c2ccc(F)c(F)c2)C1=O (configuration not stated)	-2	-1	0	3	nt	nt	nt	nt
CC[C@]12C(=O)N(C)C[C@H]([C@@H]3C(=O)N(C)C(=O)[C@@H]31)N2C(=O)c1ccccc1	-2	-1	0	3	nt	-1	nt	nt
O=C(CN(C(=O)OCC1c2ccccc2-c2ccccc21)[C@@H](Cc1ccccc1)C(=O)O)OCc1ccc(C(=O)NCc2ccccc2)cc1	0	-1	0	2	nt	nt	nt	nt
COc1cc(C(=O)NCCC(=O)NC(C)C)cc(OC)c1OC	-2	-1	5.3*	4	-4	0	0	-2
SMILES	hcDAF12 agonist	ssDAF12 agonist	DAX1 inh-1	hgDAF12 agonist	Wee1 degr inh	DAX1 inh-2	DAX1 conf	SF1 AF2mut Luc
O=C(COC(=O)c1ccc(Cl)nc1)Nc1ccc(N2CCCCC2)cc1	0	-1	0	6	nt	1	nt	nt
COc1ccc(-c2nnc(NC(=O)c3c(OC)cccc3OC)s2)cc1	-1	-1	-1	0	nt	0	nt	nt
c1ccc(Cn2ccc3ccc(-c4ccc5ccn(Cc6ccc7ccccc7c6)c5c4)cc32)cc1	-1	0	0	4	nt	nt	nt	nt
Cc1cccc(N(C)S(=O)(=O)c2ccc(-c3cnc(C4CC4)o3)cc2)c1	-3	0	7.6*	-5	nt	1	15*	-5
CCN(C(=O)c1cc2c(=O)n3ccccc3nc2n1C)C1CCCCC1	2	-1	4.9*	5	nt	1	4.6*	3
CCOC(=O)c1sc(=S)n(-c2cc(F)ccc2F)c1N	-1	-1	-1	-1	3	0	nt	nt
O=C(NCCc1ccccc1)c1ccccc1C(=O)NCCc1ccccc1	1	-1	1	2	nt	nt	nt	nt
COc1ccccc1CCC(=O)Nc1ccc2c(c1)c(=O)n(C)n2-c1cccs1	-2	-1	-5	2	nt	nt	nt	nt
Cc1nnc(CN(C)C(=O)c2cc(COc3ccc(F)cc3Cl)on2)o1	4	-1	5.2*	5	nt	1	8.1*	4.2*
CCOC1=C2CN(S(=O)(=O)c3ccc(C)cc3)[C@@H](c3cccs3)C[C@H]2[C@H]2C(=O)N(c3ccccc3)C(=O)[C@H]2C1	-1	-1	4.5*	1	nt	nt	-3	-1
COC(=O)c1ccc2c(c1)c(C#Cc1ccccc1)c(-c1ccccc1)n2C	2	-1	4.7*	7	nt	0	2	2
Nc1ccc(-c2nc3ccccc3[nH]2)cc1	3	-1	5.2*	11*	7	3	9.9*	6.8*
CCN1CCc2c(sc(NC(=O)c3ccc(S(=O)(=O)N4CC(C)OC(C)C4)cc3)c2C(N)=O)C1 (configuration not stated)	-1	-1	4.8*	2	nt	-1	2	3.7*
